These results are taken from PubChem BioAssay (NCATS).

The nature of assay [1]: qHTS for Inhibitors of the Functional Ribonucleoprotein Complex (vRNP) of Lassa (LASV) Arenavirus: LASV Primary Screen - GLuc reporter signal (AID 1347082; calls by dose curve; tested in HEK293 reporter line; further: nearly all actives have a fitted effect of over 60% in size; further: potency means the concentration at half of the fitted maximal effect; on activity change, negative = inhibition: on the % scale 0 is the no-effect control and ±100 the full control effect). On the technique in general: Quantitative high-throughput screening tests each substance at several concentrations.
Assay [2] is described as follows: qHTS for Inhibitors of the Functional Ribonucleoprotein Complex (vRNP) of Lassa (LASV) Arenavirus: Viability assay - alamar blue signal for LASV Primary Screen (AID 1347083; calls by dose curve; tested in HEK293 reporter line; further: nearly all actives have a fitted effect of over 80% in size; further: potency means the concentration at half of the fitted maximal effect).
Assay [3] is described as follows: qHTS for Inhibitors of the Functional Ribonucleoprotein Complex (vRNP) of Lymphocytic Choriomeningitis Arenaviruses (LCMV): Viability assay - alamar blue signal for LCMV Primary Screen (AID 1347085; calls by dose curve; tested in HEK293 reporter line; further: nearly all actives have a fitted effect of over 80% in size; further: potency means the concentration at half of the fitted maximal effect).
Assay [4] deals with Nucleoprotein (Lymphocytic choriomeningitis virus (strain Armstrong)) (UniProt P09992). Description: qHTS for Inhibitors of the Functional Ribonucleoprotein Complex (vRNP) of Lymphocytic Choriomeningitis Arenaviruses (LCMV): LCMV Primary Screen - GLuc reporter signal (AID 1347086). Further: nearly all actives have a fitted effect of over 70% in size. Further: potency means the concentration at half of the fitted maximal effect. On activity change, negative = inhibition: on the % scale 0 is the no-effect control and ±100 the full control effect.
Assay [5] can be described thus: Primary qHTS for inhibitors of SARS-S pseudo-typed particle cell entry (AID 1479145). Further: nearly all actives have a fitted effect of over 45% in size. On activity change, negative = inhibition: on the % scale 0 is the no-effect control and ±100 the full control effect.
A short description of assay [6]: Primary qHTS for Huh7 cytotoxicity: counterscreen for inhibitors of MERS-S pseudotyped particle cell entry (AID 1479147). The note with it: outcome: dose series up to 57.1 µM unless noted.
A short description of assay [7]: Primary qHTS for inhibitors of MERS-S pseudo-typed particle cell entry (AID 1479149). Further: nearly all actives have a fitted effect of over 60% in size.
Assay [8] can be described thus: Primary qHTS for Vero E6 cytotoxicity: counterscreen for inhibitors of SARS-S pseudo-typed particle cell entry (AID 1479150). The note with it: outcome: dose series up to 57.1 µM unless noted.
The nature of assay [9]: Cytotoxicity counterscreen for inhibitors of SARS-CoV-2 cell entry (AID 1645845). Further: nearly all actives have a fitted effect of over 50% in size. On activity change, negative = cytotoxicity: on the % scale 0 is the no-effect control and ±100 the full control effect. Summed up: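 48 h compound treatment (after 1 h preincubation), HEK293-ACE2 cells, 37 C/5% CO2; ATP luminescence endpoint; normalized to cell wells and media blanks.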
(The purpose of a counterscreen is to sort out artefacts and off-target activity.)

A short description of assay [10]: Primary qHTS to identify inhibitors of SARS-CoV-2 cell entry (AID 1645846). Further: nearly all actives have a fitted effect of over 45% in size. Further: potency means the concentration at half of the fitted maximal effect. The note with it: activity change, negative = inhibition: at 57.1 µM (top of the series) unless noted. Summed up:
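Inhibition of spike-mediated entry was scored in human ACE2-transfected Expi293F cells. Particles were MLV-pseudotyped with Wuhan-Hu-1 S carrying a 19-aa C-terminal deletion; signal was luciferase after two days, scaled between spike PP and fusion-protein-free PP.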

For a further assay, the system named is CRL-7250. Description: qHTS assay to identify novel small-molecules to repurpose for Merkel cell carcinoma treatment (AID 1296009; active means well fitted curve in the direction sought with a large enough effect; an effect the other way counts as inactive or inconclusive; further: nearly all actives have a fitted effect of over 60% in size). To be noted: MCC and control cell lines, CellTiter-Glo viability, 72 h; series mostly up to 92 µM. In a few lines:
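After compound transfer in DMSO, plates were kept 72 hr at 37 degree celsius. Luminescent ATP signal from CellTiter-Glo served as viability measure, normalized against DMSO and no-cell controls.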

Assay [11] can be described thus: Confirmatory qHTS for activators (rescue) of SARS-CoV-2 Cytopathic Effect (CPE) (AID 1508606). Further: 0% is about no effect; nearly all actives have a fitted effect of over 70% in size.
Assay [12] is described as follows: Inducers of the Endoplasmic Reticulum Stress Response (ERSR) in human glioma: Validation (AID 504836; active means well fitted curve in the direction sought with a large enough effect; an effect the other way counts as inactive or inconclusive; further: 0% is about no effect). Summed up:
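ERSR induction read as luciferase luminescence (Bright-Glo, 10 min at room temperature) in stably transfected human U87-MG glioma cells exposed to compounds for 16 h, using GRP78 as sensor.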

Assay [13] is described as follows: qHTS Assay for Lipid Storage Modulators (AID 1519). To be noted: Drosophila S3 cells, BODIPY lipid droplet/cell ratio, laser cytometry, cells loaded with oleic acid. In a few lines:
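Cells seeded at 5,000 per well were treated with compounds over a concentration series and loaded with oleic acid (400 uM, as added). Lipid droplet fluorescence (488 nm excitation, 500-530 nm channel) was read by laser-scanning cytometry and normalized to 20 uM Triacsin C.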

Assay [14] can be described thus: qHTS profiling of the MIPE4 collection as inhibitors of Plasmodium falciparum (3D7) proliferation (AID 743344; call rule not given here;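 further: scaled between DMSO vehicle wells and 0.29 µM artemisinin as full inhibition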). The note with it: P. falciparum 3D7 in erythrocytes, SYBR Green DNA fluorescence, 72 h; at 28.5 µM (top of the series) unless noted. In a few lines:
(§1)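 Erythrocytes infected with P. falciparum (0.3% parasitemia, 2.5% hematocrit) incubated with compounds 72 h at 37 C, 5% CO2. Lysis with saponin/Triton buffer containing SYBR Green I, overnight at room temperature in the dark; DNA fluorescence (485/535 nm) normalised to 0.29 uM artemisinin and DMSO.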

Assay [15] can be described thus: qHTS profiling of the MIPE4 collection as inhibitors of Plasmodium falciparum (DD2) proliferation (AID 743345; call rule not given here). To be noted: P. falciparum Dd2 in erythrocytes, SYBR Green DNA, 72 h; at 28.5 µM (top of the series) unless noted. Summed up: as §1

Values joined by “and” are separate entries in the source; they are usually repeats but may differ in a detail not shown here. Equal values may be shown once. Results filed as inconclusive are left out. Active and inactive are the calls of the source. Unless noted, the call rests on the fitted dose curve.

Chain of Nucleoprotein (Lymphocytic choriomeningitis virus (strain Armstrong)) (P09992 whole entry, looked up): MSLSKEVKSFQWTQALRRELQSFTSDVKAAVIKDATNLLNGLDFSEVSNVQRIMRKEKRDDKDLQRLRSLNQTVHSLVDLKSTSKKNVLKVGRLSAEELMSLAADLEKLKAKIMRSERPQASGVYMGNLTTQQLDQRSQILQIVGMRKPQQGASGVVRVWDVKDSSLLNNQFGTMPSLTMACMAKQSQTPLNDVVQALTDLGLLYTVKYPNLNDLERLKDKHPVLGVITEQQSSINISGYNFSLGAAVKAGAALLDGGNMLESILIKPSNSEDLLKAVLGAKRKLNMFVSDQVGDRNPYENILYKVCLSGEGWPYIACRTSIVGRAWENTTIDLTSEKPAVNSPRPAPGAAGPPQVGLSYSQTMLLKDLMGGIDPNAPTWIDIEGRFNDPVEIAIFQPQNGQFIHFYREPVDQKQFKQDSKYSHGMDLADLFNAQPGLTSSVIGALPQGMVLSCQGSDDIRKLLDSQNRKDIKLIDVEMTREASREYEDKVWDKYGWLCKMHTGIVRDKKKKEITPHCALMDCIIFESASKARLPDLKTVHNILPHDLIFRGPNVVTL

For the molecule `O=C(O)CCn1c2c(c3ccccc31)C[C@H](NS(=O)(=O)c1ccc(F)cc1)CC2`, the Potency result in [1], in assay [2], in assay [3], in assay [4], in assay [5] and in assay [7] was “inactive” in each case. The Potency result (in assay [9]; with CRL-7250) was “inactive” throughout. The call in assay [6] and in [8] was inactive. Besides, in [10], the activity change, negative = inhibition was -25.2% and -23.3%.
On to `CC1CCN(c2cc(N3CCN(C)CC3)ccc2NC(=O)c2cc(C#N)c[nH]2)CC1`, for which the Potency result (in assay [1]; in [2]; in assay [3]; in assay [4]; in assay [9]; in the assay on CRL-7250) was “inactive” throughout. Besides, in assay [10], the activity change, negative = inhibition was -17.8%.
For the molecule `Nc1[nH]nc2nnc(-c3c(-c4ccccc4)nn4ccccc34)cc12`, the Potency result (in assay [1]; in assay [2]; in assay [3]; in [4]; in assay [9]; in the assay with CRL-7250) was “inactive” each time. Besides, the activity change, negative = inhibition in assay [10] is -11.3%.
For `O=C(CN1C(=O)C2(CCCC2)NC[C@H]1c1cc(F)cc(F)c1)Nc1ccc2c(c1)C[C@@]1(C2)C(=O)Nc2ncccc21`, the Potency entry (in assay [1]; in assay [2]; in assay [3]; in assay [4]; in assay [9]; in the assay with CRL-7250) was “inactive” in each case. Further, in assay [10], the activity change, negative = inhibition was -13.1%.
On to `CCc1nc(-c2cccc(C)c2)c(-c2ccnc(NC(=O)c3ccccc3)c2)s1`, for which the Potency result in assay [1], in assay [2], in assay [3], in [4], in assay [11] and in [9] was “inactive” in each case. Besides, the Potency entry in the assay with CRL-7250 was “inactive”. In addition, the Potency in assay [10] was 25.1 µM (active).
As to `OC(CCN1CCCCC1)(c1ccccc1)C1CCCCC1` (stereo not drawn), the molecule was classed as inactive in assay [12], in assay [6] and in [8]. Moreover, the Potency result (in assay [1]; in [2]; in assay [3]; in assay [4]; in the assay with CRL-7250) was “inactive” in each case.
As to `CN1CCC(COc2cnc(-c3cccc(Cn4nc(-c5cccc(C#N)c5)ccc4=O)c3)nc2)CC1`, the Potency in assay [1] is 5.44 µM (active); in [2] it was 0.153 µM (active); in assay [3], 0.0611 µM (active); in assay [4], 0.685 µM (active). Moreover, the Potency entry (in assay [9]; in the assay on CRL-7250) was “inactive” throughout.
Consider `Cc1ccccc1C(C(=O)NC1CCCCC1)N(C(=O)CNc1ccc(C#N)cc1)c1cccc(F)c1` (stereo not drawn), for which the Potency result (in assay [1]; in assay [2]; in assay [3]; in assay [4]; in [9]; in the assay on CRL-7250) was “inactive” throughout. In assay [10], the activity change, negative = inhibition came out at 1.58%.
With `CCCCCCCCCC(=O)N[C@@H](Cc1c[nH]c2ccccc12)C(=O)N[C@H](CC(N)=O)C(=O)N[C@@H](CC(=O)O)C(=O)N[C@@H]1C(=O)NCC(=O)N[C@@H](CCCN)C(=O)N[C@@H](CC(=O)O)C(=O)N[C@H](C)C(=O)N[C@@H](CC(=O)O)C(=O)NCC(=O)N[C@H](CO)C(=O)N[C@@H]([C@@H](C)CC(=O)O)C(=O)N[C@@H](CC(=O)c2ccccc2N)C(=O)O[C@@H]1C`, the Potency result in assay [1], in assay [2], in [3], in [4], in assay [5] and in assay [7] was “inactive” each time. In addition, the Potency result (in assay [9]; in [10]; in the assay with CRL-7250) was “inactive” in each case. The outcome in assay [6] was “inactive [at 26.4 µM]”. In addition, the call in [8] was inactive. Further, in assay [10], the activity change, negative = inhibition is -32.9% [at 27.1 µM].
As to `O=C1CCC[C@@H]2[C@H]3CCC[N+]4([O-])CCC[C@@H](CN12)[C@@H]34` (stereo partly drawn), the Potency entry (in assay [1]; in assay [2]; in assay [3]; in assay [4]; in [9]; in the assay on CRL-7250) was “inactive” throughout. Besides, the activity change, negative = inhibition in assay [10] is -3.17%.
Regarding `O=C(O)CCC=CCC[C@@H]1[C@H](N2CCCCC2)[C@@H](O)C[C@@H]1OCc1ccc(-c2ccccc2)cc1`, the Potency result in assay [1], in assay [2], in [3], in [4], in assay [7] and in assay [9] was “inactive” in each case. Moreover, in the assay on CRL-7250, the Potency result is “inactive”. The result in [6] and in [8] was inactive.
For the molecule `CC1CNc2c(cccc2S(=O)(=O)N[C@@H](CCCN=C(N)N)C(=O)N2CC[C@@H](C)C[C@@H]2C(=O)O)C1` (stereo partly drawn), the Potency result (in assay [1]; in assay [2]; in assay [3]; in assay [4]; in [9]; in the assay on CRL-7250) was “inactive” each time. Further, the activity change, negative = inhibition in assay [10] is -11.7%.
For the molecule `CN1[C@H]2CC(OC(=O)[C@@H](CO)c3ccccc3)C[C@H]1[C@H]1O[C@H]12` (stereo partly drawn), in assay [13] (at 25.7 µM (top of the series)), the activity change, negative = inhibition was -0.085% (inactive). Moreover, the max response in assay [13] (measured here: cell count channel max response) is 9.59%; in assay [13] (measured here: lipid channel max response), 10.6%. For the same molecule, in assay [14], the parasite growth, % of DMSO control was determined as 96.6%. In addition, the parasite growth remaining, % of DMSO control (lower = more inhibition) in [15] came out at 107%. The Potency entry (in assay [1]; in assay [2]; in assay [3]; in [4]; with CRL-7250) was “inactive” each time.
Take `Cc1cnc(Nc2cccc(CN3CCOCC3)c2)nc1Nc1cccc(S(=O)(=O)NC(C)(C)C)c1`: the Potency entry (in assay [1]; in [2]; in assay [3]; in assay [4]; in assay [9]; in the assay with CRL-7250) was “inactive” each time.
For `CN(C)c1nc(Cc2ccc(NC(=O)c3ccc(C(F)(F)F)cc3)cc2)nc(N(C)C)c1CC(=O)O`, the Potency entry (in [1]; in assay [2]; in [3]; in assay [4]; with CRL-7250) was “inactive” throughout.
As for `N#Cc1ccc(Oc2ccc3c(c2)COB3O)cc1`, the Potency result in assay [1], in [2], in assay [3], in [4], in assay [7] and in assay [9] was “inactive” in each case. Also, the Potency result (in assay [10]; in the assay on CRL-7250) was “inactive” in each case. For the same molecule, the call in assay [6] was inactive. In addition, the activity change, negative = inhibition in [10] is -3.74%.
With `CN(C)CC(C)(C)CNc1nn2c(-c3ccccc3)nnc2cc1C1CCC1`, the Potency result (in [1]; in [9]; in the assay on CRL-7250) was “inactive” each time. Besides, the results for the Potency in [2], in assay [3] and in [4] were 15.3 µM (active), 2.17 µM (active) and 17.2 µM (active), respectively. For the same molecule, the activity change, negative = inhibition in [10] was -2.68%.
Take `c1ccc(CNc2nc(N3CCOc4ccccc43)nc3c2CCCC3)cc1`: the Potency result (in assay [1]; in assay [2]; in assay [3]; in assay [4]; in assay [9]; in the assay with CRL-7250) was “inactive” throughout.
On to `CN(C)CC(=O)N1CCC(c2ccc(NC(=O)c3ncc(C#N)[nH]3)c(C3=CCCCC3)c2)CC1`, for which the Potency entry (in [1]; in assay [2]; in assay [3]; in assay [4]; in [9]; in the assay on CRL-7250) was “inactive” each time.
For `CCCCCCCCCCCCCCCCCCCCCCO`, the Potency entry (in assay [1]; in [2]; in assay [3]; in [4]; in assay [9]; in the assay with CRL-7250) was “inactive” in each case. The outcome in assay [5] is “inactive [at 0.573 µM]”; in [6] it was “inactive [at 0.573 µM]”; in assay [7], “inactive [at 0.573 µM]”; in assay [10], “inactive [at 0.702 µM]”. In assay [8], the activity change, negative = cytotoxicity was 2.8% [at 0.573 µM] (inactive). Besides, in assay [10], the activity change, negative = inhibition was -17.8% [at 27.1 µM].
